# Data reported in PubChem BioAssay AID463173 (ICCB-Longwood Screening Facility, Harvard Medical School, 2010).
# The campaign covered roughly 52,000 compounds. About 1,700 (3.3%) were called active. Shown is part of a subset that was picked to be rich in actives. Values without a mark were called inactive. No stated cut-off is given here; in the data, active means survival mostly below about 52% (no sharp cut-off); inactive means mostly above about 56%.
# Test system: Wild type
# Experiment: S. aureus survival, RN4220 and DeltatarO strains – OD600, teichoic acid synthesis inhibitors, primary screen (AID 463173)
# Settings: S. aureus RN4220 wild type/DeltatarO growth, OD600, 18 h, hits give low values, screened at 18.75 µg/mL (by protocol)
row,Structure (SMILES),survival
1,CCN1/C(=C\C=C2C(=O)OC(C)(C)OC2=O)Sc2ccccc21,94%
2,O=C(Cc1ccccc1)Nc1c(C(=O)c2ccccc2)oc2ccccc12,7% (active)
3,CC(C)N(C(=O)CSc1nc2ccc(Cl)cc2[nH]1)c1ccccc1,81%
4,CC1CCCCN1C(=O)CSc1n[nH]c(-c2ccccc2Cl)n1 (stereo not given),72%
5,Cc1ccc2c(c1)sc1nc(=O)n(-c3ccc(Cl)cc3)c(=O)n12,77%
6,CCOc1ccccc1N(CC)C(=O)Nc1cn(C)c(=O)c2ccccc12,78%
7,O=C(NCCc1nc2ccccc2n1CCOc1ccc(Cl)cc1)C1CCCCC1,20%
8,CCOC(=O)c1c(S(=O)(=O)NCC(=O)Nc2cccc(SC)c2)c(C)n(C)c1C,70%
9,CCCCOc1ccc(CNC(=O)c2cnc3sc(N4CCCCCC4)nn3c2=O)cc1,91%
10,Cc1ccc(N2CC(NC(=O)Cc3cccs3)CC2=O)cc1 (stereo not given),0% (active)
11,COc1ccccc1C(=O)Nc1ccccc1OCc1cc(=O)n2ccccc2n1,92%
12,CCc1ccc(NC(=O)N2CCN(C(=O)c3nsc4ccccc34)CC2)cc1,76%
13,CN(C(=O)Cn1cc(S(=O)(=O)Cc2ccccc2Cl)c2ccccc21)c1ccccc1,146%
14,Cc1cc(C)cc(N2C(=O)N(CC(=O)c3ccc(Br)cc3)c3ccccc3S2(=O)=O)c1,84%
15,COc1ccccc1CNC(=O)C(=O)NCC(c1ccco1)S(=O)(=O)c1cccs1 (stereo not given),101%
16,CSc1nc2sc3c(c2c(=O)n1Cc1ccccc1)CCC(C(C)(C)C)C3 (stereo not given),113%
17,CC(CCc1ccccc1)NC(=O)CSc1n[nH]c(-c2ccccc2)n1 (stereo not given),71%
18,CC(C)N(Cc1nc(-c2ccc(Cl)cc2)no1)C(=O)c1ccco1,76%
19,COc1ccc(NC(=O)c2noc3c2CCCC3)cc1Cl,82%
20,CCc1ccccc1NC(=O)C(CC)Oc1ccccc1-c1nnc(-c2ccccc2)o1 (stereo not given),0% (active)
21,Cc1ccc(C)c(N2CCN(C(=O)c3cn(CC(C)C)c(=O)c4c3c3ccccc3n4C)CC2)c1,17% (active)
22,COc1ccc(C(=O)Oc2c(Sc3ccc(C)cc3)c(C)nn2C(C)(C)C)cc1OC,127%
23,CCCCNC(=O)CSc1nc2cc3c(cc2c(=O)n1CCCC(=O)NCCc1ccc(OC)c(OC)c1)OCO3,129%

row,Structure (SMILES),survival
1,O=S(=O)(Nc1cccc(-c2ccc(N3CCCCC3)nn2)c1)c1cccc(F)c1,119%
2,CCOC(=O)c1cc(-c2ccc(OC)cc2)nn1Cc1ccccc1,10% (active)
3,COc1cc(OC)c(Nc2nc3ccccc3nc2-n2nc(C)cc2C)cc1Cl,80%
4,COc1ccc(NC(=O)C2CCC(CNS(=O)(=O)c3cccc4nsnc34)CC2)cc1OC (stereo not given),87%
5,O=C(NCCc1ccc(Cl)cc1)C1CCN(c2ncnc3c2nc2n3CCCCC2)CC1,80%
6,O=C1c2[nH]nc(-c3ccc(F)cc3)c2C(c2ccccc2F)N1c1ccccc1 (stereo not given),4% (active)
7,CC(C)N(C(=O)Cn1cc(S(=O)(=O)Cc2ccc(Br)cc2)c2ccccc21)C(C)C,80%
8,COC(=O)CSc1nc2cc(OC)c(OC)cc2cc1C,110%
9,COc1cc(Cl)c(C)cc1NC(=O)c1nn(-c2ccc(C)cc2)c(=O)n(C)c1=O,66%
10,Cc1cc(F)ccc1NC(=O)C1CCCN(C(=O)c2cnn(-c3ccccc3)c2-n2cccc2)C1 (stereo not given),85%
11,CCC(Oc1ccccc1)C(=O)Nc1cc(-c2cccc(C)c2)nn1-c1ccccc1 (stereo not given),89%
12,Cc1ccc(C)c(NC(=O)C(Cc2ccccc2)n2cccc2)c1 (stereo not given),134%
13,COc1cccc(NC(=O)CSc2cc(C)c3ccccc3n2)c1,73%
14,O=S(=O)(Nc1ccc(-c2ccc(N3CCCC3)nn2)cc1)c1ccc(C(F)(F)F)cc1,64%
15,CC1CCCCN1CCCNC(=O)Cn1ncc2c3ccccc3n(Cc3ccccc3F)c2c1=O (stereo not given),90%
16,Cc1cc(OC(C)C(=O)Nc2cccc(-c3nc4ccccc4o3)c2)cc(C)c1Cl (stereo not given),55%
17,O=C(CSc1nc2ccsc2c(=O)n1-c1ccc(Br)cc1)NCc1ccc(Cl)cc1,81%
18,COc1ccccc1CNC(=O)c1ccc2c(c1)N(Cc1cccc(C)c1)C(=O)c1ccccc1S2(=O)=O,90%
19,COc1cc(C2C(=O)N(C3CCCCC3)CC(=O)N2CCC2=CCCCC2)ccc1OC(C)C (stereo not given),135%
20,Cc1cccn2c(=O)cc(CSc3nnc(NC(=O)COc4ccc(F)cc4)s3)nc12,-4% (active)
21,CCS(=O)(=O)c1ncc(Cl)c(C(=O)Nc2ccccc2)n1,70%
22,CC(C)(C)C(=O)Nc1nnc2n1CCS2,77%
23,CCOC(=O)c1noc2ncn(CC(=O)Nc3ccccc3OC)c(=O)c12,133%

row,Structure (SMILES),survival
1,CCc1ccc(NC(=O)Cc2c(C(=O)O)c(C)cn2C)cc1,76%
2,Cc1ccc(-c2nn3c(-c4ccccc4C)nnc3c3ccccc23)cc1,51%
3,CCOc1ccc(S(=O)(=O)NCC(c2ccc(N(C)C)cc2)N2CCc3ccccc32)cc1 (stereo not given),22%
4,COc1ccc(-c2noc(COc3cc(C)ccc3C)n2)cc1OC,0% (active)
5,N#Cc1c(-n2ncnc2-c2ccccc2C(F)(F)F)sc2c1CCCCC2,4% (active)
6,CCOc1ccc(-c2c(C)nn3c(-c4ccccc4)c(C(=O)NCCOC)cnc23)cc1OCC,-6% (active)
7,CCS(=O)(=O)N1CCC(NC(=O)c2ccccc2Cl)CC1,127%
8,CCc1c(CN2CCN(c3ccccc3F)CC2)csc1C,52%
9,O=c1c(NCc2ccccc2Cl)nccn1-c1ccccc1,-1% (active)
10,CCCS(=O)(=O)c1ncc(Cl)c(C(=O)N(Cc2ccccc2)Cc2ccco2)n1,44%
11,CC(C)c1ccc(NC(=O)CSC2=Nc3ccccc3C3=NC(CC(=O)NCc4ccc(F)cc4)C(=O)N23)cc1 (stereo not given),73%
12,CC1=CC(C)(C)Nc2ccc(OC(=O)c3ccco3)cc21,125%
13,Cc1ccc(C)c(NC(=O)Cn2c(=O)n(Cc3ccco3)c(=O)c3oc4ccccc4c32)c1,87%
14,Cc1ccc(C)c(N2CCN(CCCNC(=O)Nc3ccc(Cl)cc3)CC2)c1,-6% (active)
15,COc1ccc(-n2c(SCC(=O)c3ccccc3)nc3c([nH]c4ccccc43)c2=O)cc1,88%
16,Cc1ccc(C(=O)Nc2nnc(S(=O)(=O)N3c4ccccc4CC3C)s2)cc1 (stereo not given),38%
17,CCc1nnc2c3ccccc3nc(Nc3cc(C)cc(C)c3)n12,37%
18,COc1ccc(NC(=O)c2c(C(=O)Nc3ccccc3)sc3nc(C)cc(=O)n23)cc1,93%
19,Cn1nnc2c(N3CCN(c4ccc(F)cc4)CC3)ncnc21,80%
20,COc1ccc(-c2nnc(SCC(=O)Oc3c(C)cccc3C)o2)cc1OC,117%
21,COc1ccccc1N1CCN(CC(O)COc2ccc(Cl)c(C)c2)CC1 (stereo not given),66%
22,COc1cccc(N2CCN(C(=O)c3cnc4c(C)cccn4c3=O)CC2)c1,91%
23,COc1ccc(CC(=O)Nc2sc3c(c2C(=O)Nc2ccc(C)cc2)CCCCC3)cc1,136%

row,Structure (SMILES),survival
1,O=C(Cn1c(=O)c2ccccc2n(CC(=O)Nc2ccc(F)cc2)c1=O)NCCc1ccccc1,127%
2,CC1CCN(S(=O)(=O)c2cc(C(=O)N3CCN(c4ccccc4F)CC3)n(C)c2)CC1,65%
3,CCOc1ccc(NC(=O)CN2CCN(CC(=O)Nc3ccc(N(CC)CC)cc3)CC2)cc1,80%
4,O=C(c1cccs1)N1CCCn2c1nc1ccccc12,106%
5,CC(C)N(C(=O)Cn1cc(SCC(=O)Nc2ccccc2F)c2ccccc21)C(C)C,86%
6,CN(C)c1ccc(C(CNS(=O)(=O)c2ccc(F)cc2)N2CCCC2)cc1 (stereo not given),124%
7,COc1ccc2sc(N(Cc3cccnc3)C(=O)c3cccs3)nc2c1,64%
8,COc1ccccc1NC(=O)c1cnn(-c2ccccc2)c1-n1cccc1,99%
9,COc1ccc(C2=NS(=O)(=O)N(C)C(C(=O)NCc3ccccc3)=C2)cc1OC,102%
10,CC1CCN(S(=O)(=O)c2ccc3c(c2)N(C)C(=O)CC(=O)N3C)CC1,74%
11,O=C(CSc1nc2c([nH]c3ccccc32)c(=O)n1-c1ccccc1)NCc1ccc(F)cc1,87%
12,COc1cc(C2NC(=O)NC(C)=C2C(=O)Nc2cc(C)cc(C)c2)ccc1O (stereo not given),69%
13,CCc1ccc(NC(=O)CC2C(=O)N(c3cccc(C)c3)C(=O)N2CCC(C)C)cc1 (stereo not given),72%
14,Cc1ccn2cc(CNC(=O)c3cccc(C(F)(F)F)c3)nc2c1,86%
15,CCOc1ccc(CCNC(=O)c2ccc3c(c2)N(Cc2ccccc2F)C(=O)c2ccccc2S3=O)cc1OCC (stereo not given),84%
16,Cc1cc(C)c2oc(-c3cccc(NC(=O)c4ccc(Br)o4)c3)nc2c1,45%
17,COC(=O)CSc1nc(-c2ccc(F)cc2)cc(C(F)(F)F)n1,123%
18,Oc1ccccc1-c1nc(/C=C/c2ccccc2Cl)nn1-c1ccccc1,2% (active)
19,CCc1cccc(NC(=O)c2nc(-c3ccncc3)no2)c1,101%
20,COc1ccc(CNC(=O)C(C)Sc2nc(-c3ccccc3)cc(C(F)(F)F)n2)cc1 (stereo not given),149%
21,Cc1ccc(-c2c3c(=O)n(C)c(=O)n(C)c3c3n2-c2ccccc2NC3c2ccc(C)cc2O)cc1 (stereo not given),-8% (active)
